PubChem BioAssay (NCATS)
Results filed as inconclusive are left out. Activity calls are given as the source filed them. The call rests on the fitted dose curve; in most records, active means well fitted inhibition curve with a large enough effect; inconclusive means small, poorly fitted or top-dose-only effect; inactive means flat fitted curve, though single readings scatter.

Experiments:
Test in all cases: qHTS profiling for inhibitors of Plasmodium falciparum proliferation (AID 504749); further: nearly all actives have a fitted effect of over 60% in size
Conditions in all cases: P. falciparum in erythrocytes, SYBR Green DNA, 72 h; series mostly up to 28.7 µM
PAD = system: PAD
Outline: (§1)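 Infected RBCs, 0.3% parasitemia/2.5% Hct final; cpd 72 h, 37 C, 5% CO2; lysis buffer with saponin/triton/SYBR Green I, o/n RT dark; FI 485/535; norm. to artemisinin (0.29 uM) and DMSO.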

PC15 = system: PC15
Outline: as §1

PC26 = system: PC26
Outline: as §1

PC49 = system: PC49
Outline: as §1

SC27B = system: SC27B
Outline: as §1

TAB109 = system: TAB109
Outline: as §1

TAB113 = system: TAB113
Outline: as §1

TAB165 = system: TAB165
Outline: as §1

W2 = system: W2
Outline: as §1

Measured: Potency

C[C@H](CCC(=O)O)[C@H]1CC[C@H]2[C@@H]3CC[C@@H]4C[C@H](O)CC[C@]4(C)[C@H]3C[C@H](O)[C@]12C
inactive: all assays above

NC(=O)[C@@H]1CCCN1C(=O)[C@H](Cc1cnc[nH]1)NC(=O)[C@@H]1CCC(=O)N1
inactive: all assays above

O=P(O)(O)O
inactive: all assays above

Cc1ccccn1
inactive: all assays above

Cc1ncc(C[n+]2csc(CCOP(=O)(O)OP(=O)(O)O)c2C)c(N)n1
inactive: all assays above

CC(O)CN(C)C (stereo not given)
inactive: all assays above

NC(=O)C1c2ccccc2CCc2ccccc21
inactive: all assays above

O=C(O)CCCC/C=C(\c1ccccc1)c1cccnc1
inactive: all assays above

CCOc1ccc(NC(=S)Nc2ccc(OCC)cc2)cc1
inactive: all assays above

C=CCCCCCCCCC(=O)OC
inactive: all assays above

Cc1ccc(S(=O)(=O)O)cc1C
inactive: all assays above

Oc1cc(O)cc(O)c1
inactive: all assays above

COc1cc(C)c(/C=C/C(C)=C/C=C/C(C)=C/C(=O)O)c(C)c1C
inactive: all assays above

CCN(CC)CCOc1ccc2nc(N(C)C)sc2c1
inactive: all assays above

C[Si](C)(C)O[Si](C)(C)C
inactive: all assays above

CCCC(=O)O
inactive: all assays above

FC(F)(F)C(F)(F)C(F)(F)C(F)(F)C(F)(F)C(F)(F)F
inactive: all assays above

FC(F)OC(Cl)C(F)(F)F (stereo not given)
inactive: all assays above

NC(=O)Oc1ccc(Cc2ccccc2)cc1
inactive: all assays above

Cc1nc(NS(=O)(=O)c2ccc(N)cc2)nc(C)c1Br
inactive: all assays above

O=C(O)CCC/C=C\C[C@@H]1[C@@H](/C=C/[C@@H](O)COc2cccc(Cl)c2)[C@H](O)C[C@@H]1O
inactive: all assays above

CC(=O)N[C@@H]1C(O[C@H]2O[C@H](C(=O)O)C(O)[C@H](O)[C@H]2O)[C@H](O)[C@@H](CO)O[C@H]1O[C@@H]1C(C(=O)O)O[C@@H](O[C@H]2[C@H](O)[C@@H](CO)OC(O)[C@@H]2NC(C)=O)[C@H](O)[C@H]1O (stereo not given in full)
inactive: all assays above

O=C(O)COc1ccc(CCNS(=O)(=O)c2ccccc2)s1
inactive: all assays above

C=C(C)C1CC=C(C)CC1 (stereo not given)
inactive: all assays above

CC(C)(C)CC(C)(C)c1cc(Cc2cc(C(C)(C)CC(C)(C)C)cc(-n3nc4ccccc4n3)c2O)c(O)c(-n2nc3ccccc3n2)c1
inactive: all assays above
